The list is not random: actives were taken first. Their share in the collection is about 2.9%.
PAFAH1B2 FP inh: inhibitors of human PAFAH1B2; recombinant PAFAH1B2, FP-rhodamine activity probe, fluorescence polarization; inhibition, % at 3.39 µM; P68402; 340,000 tested, 1.2% active;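 active = inhibition above the mean of all tested compounds plus 3 SD, cut at about 24% in these data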;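 note: 0% = enzyme with DMSO and 100% = wells lacking PAFAH1B2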
PAFAH1B3 FP inh: PAFAH1B3 (human) inhibition; recombinant PAFAH1B3, FP-rhodamine probe, fluorescence polarization; Q15102; 340,000 tested, 0.28% active; AID 492972; inhibition, % at 3.39 µM;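 active = inhibition above the screen-wide average of all tested compounds plus 3 SD, cut at about 25% in these data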;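 note: 0% = enzyme with DMSO only and 100% = wells lacking PAFAH1B3 protein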
pPAFAH inh: inhibitors of human plasma PAF acetylhydrolase (pPAFAH); AID 463082; inhibition, % at 3.39 µM; 330,000 tested, 1.5% active; Q13093; recombinant pPAFAH, FP-rhodamine probe fluorescence polarization;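 active = inhibition above the mean inhibition across the screen plus 3 SD, cut at about 25% in these data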;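 note: inhibitors block binding of the rhodamine activity-based probe so polarization drops; 0% = enzyme with DMSO and 100% = wells lacking pPAFAH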
Target sequence (Q13093 whole entry, looked up): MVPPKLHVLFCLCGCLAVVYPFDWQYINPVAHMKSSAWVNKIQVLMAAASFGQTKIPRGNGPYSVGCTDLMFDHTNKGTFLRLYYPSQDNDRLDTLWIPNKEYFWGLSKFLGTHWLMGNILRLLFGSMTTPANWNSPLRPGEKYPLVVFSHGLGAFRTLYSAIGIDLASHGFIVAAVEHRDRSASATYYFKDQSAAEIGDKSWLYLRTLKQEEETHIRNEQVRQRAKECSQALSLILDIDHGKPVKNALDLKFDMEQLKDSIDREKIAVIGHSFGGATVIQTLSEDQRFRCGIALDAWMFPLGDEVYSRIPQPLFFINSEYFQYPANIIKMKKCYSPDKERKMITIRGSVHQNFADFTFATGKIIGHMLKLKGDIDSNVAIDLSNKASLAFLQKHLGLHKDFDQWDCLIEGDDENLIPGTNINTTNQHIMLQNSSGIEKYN
PME-1 primary: blocks human protein phosphatase methylesterase 1 | Q9Y570 | recombinant PME-1, FP-Rh probe fluorescence polarization | inhibition, % at 5.9 µM | 320,000 tested, 0.53% active | AID 2130;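 active = inhibition above the campaign mean of all compounds plus 3 SD, cut at about 26% in these data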;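 note: competitive labeling of PME-1 active site by serine hydrolase directed probe; 0% = PME-1 with DMSO and 100% = wells lacking PME-1 enzyme; inhibitors block probe labeling so polarization falls and inhibition rises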
PAFAH2 inh: inhibitors of human PAFAH2; Q99487; recombinant PAFAH2, FP-rhodamine activity probe, fluorescence polarization; inhibition, % at 3.39 µM; 340,000 tested, 0.99% active;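 active = inhibition above the mean over all tested compounds plus 3 SD, cut at about 30% in these data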;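 note: inhibitors block probe labeling of enzyme so polarization drops; 0% = enzyme with DMSO and 100% = wells lacking PAFAH2 protein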
Fam108B inh: counter-screen for RBBP9 inhibitors: inhibitors of mouse Fam108B; recombinant Fam108B, FP-Rh probe fluorescence polarization; inhibition, % at 9.51 µM; 300,000 tested, 0.33% active;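 active = inhibition above the screen mean inhibition plus 3 SD, computed separately per campaign, cut at about 18% in these data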;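 note: inhibitors lower polarization as less probe binds the enzyme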
An asterisk follows results filed as active; · = not tested or not shown.

SMILES	PAFAH1B2 FP inh	PAFAH1B3 FP inh	pPAFAH inh	PME-1 primary	PAFAH2 inh	Fam108B inh
O=C1c2ccccc2-c2c1cccc2C(=O)N1CCN(C(=O)c2ccco2)CC1	1.3	3.8	4.7	2.7	-3.3	2.6
O=C1c2ccccc2-c2onc3ccc(N4CCCC4)c1c23	77.1*	73.7*	·	·	87.7*	·
CCOC(=O)C1CCN(C(=O)C(C)N(c2ccc(Oc3ccccc3)cc2)S(C)(=O)=O)CC1 (stereo not drawn)	8.6	5.1	·	·	0.6	·
Cc1cccc(C)c1NC(=S)NCCSc1ccc(Cl)cc1	25.2*	-4.7	1.2	7.3	10.5	-5.5
COc1ccc(-c2sc(Nc3ccccc3)n[n+]2-c2ccc(F)cc2)c(OC)c1OC	10.0	-2.5	0.3	3.0	-8.3	7.2
CC1CCCN(CC(=O)Nc2ccc(S(=O)(=O)NC3CCCCC3)cc2)C1 (stereo not drawn)	5.9	-0.2	27.6*	-2.1	-2.8	-4.0
CN(C)c1ccnc(Oc2ccccc2)c1C#N	3.7	0.1	·	·	-5.1	·
COc1ccccc1/C=N/NC(=O)c1ccccc1Cl	-2.0	-7.5	1.0	2.8	-5.2	2.1
CC1(C)CC2CC(C)(CN2S(=O)(=O)c2cccc(C(N)=O)c2)C1 (stereo not drawn)	29.3*	4.7	0.5	-5.1	-2.3	·
O=C(O)c1ccc(-c2ccc(/C=C3\NC(=O)N(Cc4ccc(Cl)cc4)C3=O)o2)cc1Cl	7.7	21.8	·	·	30.3*	·
CCOc1ccc(N2CC(C(=O)NCc3nnnn3-c3ccc(C)c(C)c3)CC2=O)cc1 (stereo not drawn)	1.8	0.4	6.2	-1.9	-8.0	4.6
COc1ccc(C)cc1NC(=O)c1ccc(NS(=O)(=O)c2cccs2)cc1	-2.1	-4.2	32.2*	7.7	5.8	1.4
CN1Cc2c(N3CCOCC3)nc3sc(C(=O)c4ccc(Br)cc4)c(N)c3c2CC1(C)C	·	·	30.3*	-3.3	·	7.2
CN(Cc1ccccc1)C(=O)COc1cc(=O)n(C)c2ccccc12	8.8	-8.6	31.8*	-2.1	-9.2	-4.4
CCC(CC)NC(=O)COC(=O)c1ccc(OCc2ccc(C(C)=O)cc2OC)c(OC)c1	-2.9	4.2	26.6*	-8.2	76.8*	-5.8
CCOc1cc(CNc2ccc(N3CCCC3)cc2)cc(Cl)c1OC	1.1	3.3	23.0	8.0	12.7	12.0
COc1ccc(-c2csc(-c3cc4ccccc4oc3=N)n2)cc1	-1.8	4.1	-3.2	-7.2	-5.9	2.8
CN1C=C(C(F)(F)F)C=C/C1=C(\C#N)c1nnc2n1CCCCC2	1.3	-0.1	2.0	2.7	4.1	-4.5
O=C(CC(c1ccccc1)(c1ccccc1)c1ccccc1)N[C@@H](Cc1ccccc1)C(=O)O	24.8*	4.4	6.9	-2.6	0.4	-3.3
Cc1cc(/C=C2\SC(=S)NC2=O)c(C)n1-c1ccccc1	·	·	30.3*	-0.5	·	6.7
CCC(c1ccc(O)c(O)c1)C(CC)c1ccc(O)c(O)c1 (stereo not drawn)	27.1*	-4.1	·	·	-2.4	·
COc1ccccc1/C=c1\sc2nc(-c3ccco3)nn2c1=O	5.9	3.1	25.4*	-8.1	17.4	1.6
CCOc1ncccc1C(=O)OCC(=O)Nc1cc(C(C)(C)C)ccc1OC	6.0	3.0	28.4*	·	6.2	·
O=[N+]([O-])c1ccc(Sc2cccc[n+]2[O-])c2nonc12	56.2*	82.7*	·	·	90.0*	·
Cc1ccc(C2(c3noc(CN4CCC(C(=O)N5CCOCC5)CC4)n3)CCCC2)cc1	26.5*	3.3	8.0	-1.5	-2.2	1.1
O=c1c2ccccc2sc2ccc(NCCCN3CCOCC3)cc12	-10.8	9.2	15.7	9.4	6.7	8.1
CCOc1ccccc1CNc1ccc(O)cc1	20.7	25.7*	·	·	34.6*	·
COc1ccc(NC(=O)N(C)C[C@H]2Oc3ccc(NC(=O)Cc4ccccc4)cc3CC(=O)N([C@H](C)CO)C[C@H]2C)cc1	1.1	6.2	31.2*	·	-3.4	·
CC(C)Cn1c2ccccc2c2cc(C(=O)O)ccc21	28.6*	2.5	2.6	0.1	2.1	3.2

Compound activity as filed in PubChem.
